Hits are enriched below; roughly 10% of the tested compounds scored in any of these assays.
hNpr1 antagonist = Natriuretic polypeptide receptor (hNpr1) antagonism - Primary qHTS; Atrial natriuretic peptide receptor 1 (Homo sapiens), P16066; HEK293 hNpr1 GloSensor cGMP, ANP-stimulated luminescence; Potency, µM (top dose mostly 46.3 µM), for the others: at the top dose activity change, negative = inhibition, actives largely listed as inhibitors; 76,000 compounds, 1.6% hits; calls by dose curve; also: potency is read from the fitted curve at half-maximal effect; % is scaled to controls: 0 for no effect and ±100 for the full control effect; nearly all actives have a fitted effect of over 60% in size
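Compound pre-incubated 30 min at room temperature on GloSensor-loaded HEK293 cells stably carrying hNpr1 and the pGS-40F cGMP biosensor. Stimulation uses hNppA at 0.1 nM final; luminescence is taken at baseline and 20 min post-agonist.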
Luciferase inh = Firefly luciferase inhibition profiling of diverse chemical library using quantitative high-throughput screening | purified P. pyralis luciferase, luminescence, biochemical | Potency, µM (series often up to 115 µM), most hits filed as inhibitors | 76,000 compounds, 2.5% hits | AID 1347043, 2019; also: potency is read from the fitted curve at half-maximal effect; % is scaled to controls: 0 for no effect and ±100 for the full control effect; nearly all actives have a fitted effect of over 65% in size
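Inhibitors were tested against purified firefly luciferase in a biochemical, low-substrate format (both substrates at 10uM) and luminescence measured with a CCD imager.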
HEK293 tox = Cytotoxic Profiling in HEK 293 Cell Line of Diverse Libraries Using Quantitative High-Throughput Screening | HEK 293 viability, ATP luminescence (CellTiter-Glo), 48-72 h | Potency, µM (series often up to 115 µM), for the others: at the top dose activity change, negative = cytotoxicity, hits mostly inhibitors | 94,000 compounds, 6.6% hits | AID 1345083, 2018; also: potency is read from the fitted curve at half-maximal effect; % is scaled to controls: 0 for no effect and ±100 for the full control effect; nearly all actives have a fitted effect of over 60% in size
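Read-out: CellTiter-Glo ATP luminescence. Cells: HEK 293, 250 cells/well. Exposure: 48 or 72 hr, 37 degree Celsius.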
GPT2 inhibitor = Primary qHTS assay for inhibitors of Glutamate pyruvate transaminase 2 (GPT2). 100,000 compounds, 0.25% hits. Recombinant GPT2, coupled pyruvate oxidase/HRP Amplex Red fluorescence. Potency, µM (top dose mostly 57.7 µM), inactives show at the top dose activity change, negative = inhibition, actives largely listed as inhibitors; also: potency is read from the fitted curve at half-maximal effect; % is scaled to controls: 0 for no effect and ±100 for the full control effect; nearly all actives have a fitted effect of over 60% in size
Target sequence (Q8TD30 whole entry, looked up): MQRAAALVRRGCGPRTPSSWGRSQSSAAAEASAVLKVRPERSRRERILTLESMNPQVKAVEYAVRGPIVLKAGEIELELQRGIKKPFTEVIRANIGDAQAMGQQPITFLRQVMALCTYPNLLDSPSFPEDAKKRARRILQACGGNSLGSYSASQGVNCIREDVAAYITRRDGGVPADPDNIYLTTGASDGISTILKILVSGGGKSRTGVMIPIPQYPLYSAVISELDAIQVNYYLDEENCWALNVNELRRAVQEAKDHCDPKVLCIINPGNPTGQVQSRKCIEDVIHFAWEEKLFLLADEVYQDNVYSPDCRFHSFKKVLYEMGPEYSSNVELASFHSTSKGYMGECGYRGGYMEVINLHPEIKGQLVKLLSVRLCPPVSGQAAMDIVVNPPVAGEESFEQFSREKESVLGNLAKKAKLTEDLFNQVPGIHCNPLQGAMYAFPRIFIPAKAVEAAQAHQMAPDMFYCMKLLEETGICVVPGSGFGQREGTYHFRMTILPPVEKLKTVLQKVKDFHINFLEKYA
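Fluorescence of coupled pyruvate oxidase/HRP/Amplex Red system (50uM Amplex, 30 min, dark) reports pyruvate formed by GPT2. Enzyme reaction: 10ng/uL GPT2, 2mM L-alanine, 250uM a-KG, 30 min room temperature, pH 7.5; 50uM AOA control.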
NIH3T3 tox = Cytotoxic Profiling in NIH 3T3 Cell Line of Diverse Libraries Using Quantitative High-Throughput Screening; NIH 3T3 viability, CellTiter-Glo ATP luminescence, 48-72 h; Potency, µM (titrated, usually from 96.7 µM), for the others: at the top dose activity change, negative = cytotoxicity, most hits filed as inhibitors; 94,000 compounds, 4.3% hits; AID 1345082, 2018; also: potency is read from the fitted curve at half-maximal effect; % is scaled to controls: 0 for no effect and ±100 for the full control effect; nearly all actives have a fitted effect of over 55% in size
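NIH 3T3 cells at 400 cells/well received 23 nL of compound by pintool and were incubated 48 or 72 h at 37 °C. Viability was read as ATP-coupled CellTiter-Glo luminescence.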
GPT2 conf = Confirmatory qHTS assay for inhibitors of Glutamate pyruvate transaminase 2 (GPT2) | 95 compounds, 90% hits | Potency, µM, actives largely listed as inhibitors | shares compounds with GPT2 inhibitor | GPT2 enzyme, coupled Amplex Red pyruvate fluorescence
Numbers without * were called inactive; i = inactive; ? = inconclusive; / = no result given; [ ] = dose if it differs, or a comment. Unless noted, calls follow the shape of the dose curve; as a rule, active = well fitted curve in the direction sought with a large enough effect; inconclusive = small, poorly fitted or top-dose-only effect, or another doubt; inactive = no such curve, though single readings can be large; an effect the other way counts as inactive or inconclusive.

SMILES	hNpr1 antagonist	Luciferase inh	HEK293 tox	GPT2 inhibitor	NIH3T3 tox	GPT2 conf
COc1ccc(CN2CCNc3cnc(Nc4ccccc4)cc3C2)cn1	-3.9%[70.6 µM]	i	?	?	?	3.14*
c1ccc(Nc2cc3c(cn2)NCCN(Cc2ccsc2)C3)cc1	-3.2%[70.6 µM]	i	?	?	?	2.5*
COc1cccc([S+](=O)([O-])N2CCNc3cnc(Nc4ccc(N5CCOCC5)cc4)nc3C2)c1	2.3%	i	?	1.12µM*	-6.6%	1.22*
CNc1ncc(C(=O)N2CCCC(c3[nH]ncc3-c3ccc(F)cc3)C2)cn1 (centres undefined)	-1.7%	i	-9.7%	-14.1%	-19.2%	/
CN(Cc1ccccc1)C(=O)[C@H]1O[C@H](CCN2CCN(Cc3ccccc3)CC2)CC[C@@H]1O	0.7%	i	-27.0%	-6.4%	-8.1%	/
O=C(O)[C@H]1O[C@H](Oc2cc3oc(-c4ccccc4)cc(=O)c3c(O)c2O)[C@H](O)[C@@H](O)[C@H]1O	/	/	/	3.43µM*	/	3.06*
C[C@@H]1C(=O)O[C@H]2[C@H]1CC[C@@]1(C)Cc3sc(NC(=O)COc4ccccc4)nc3[C@@H](C)[C@H]21	-30.4%	i	?	-18.4%	-23.3%	/
COCCN1CCNc2cc(Nc3ccc(N4CCOCC4)cc3)ncc2C1	2.3%[70.6 µM]	i	-27.0%[172 µM]	?	?	5.59*
CN1CCCCCCN(C(=O)Cn2c(=O)oc3ccccc32)[C@H]2CCC[C@H]2C1=O	4.7%	i	?	i	?	/
CNC(=O)c1cc(Nc2cccc(N(C)C)c2)cc2c1OCCN2Cc1cccnc1	-1.2%[70.6 µM]	i	?	?	?	3.53*
COc1ccc(Nc2cc3c(cn2)NCCN(Cc2ccccc2)C3)cc1	?	i	79.4µM*	?	?	5.59*
Cc1cc2c(s1)Nc1ccccc1N=C2N1CCN(C)CC1	/	/	/	?	/	8.63*
OCC1(CC2CC2)CCCN(Cc2noc(C3CC3)n2)C1 (centres undefined)	2.7%	i	-15.2%	-11.8%	-22.1%	/
O=C(c1cccs1)N1CCOc2ccc(N3CCCC3)cc2C1	/	/	17.8µM*	1.26µM*	?	1.37*
O=C(c1cc(Cl)ccc1F)N1CCCN(c2cc(-c3ccccc3)[nH]n2)CC1	-19.2%	i	?	-22.3%	-26.7%	/
Cc1cc(C)c(CNC(=O)c2cc(-c3ccccc3O)cc3c2OCCN3C)c(=O)[nH]1	-12.4%[70.6 µM]	i	?	i	?	/

Source: PubChem (National Center for Advancing Translational Sciences (NCATS))
